# Screening results (PubChem BioAssay)
# HTT ATP protect – cytoprotection in Huntington HTT-Q103 PC12 cell model; PC12 HTT-Q103 induced, cytoprotection, ATP luminescence, 40 h; Potency, µM (top dose mostly 56.4 µM), for inactives: cytoprotection (ATP increase), actives largely listed as activators; actives 0.14% (n = 230,000); active = well fitted curve in the direction sought with a large enough effect; inconclusive = small, poorly fitted or top-dose-only effect, or another doubt; inactive = no such curve, though single readings can be large; an effect the other way counts as inactive or inconclusive; also: potency is read from the fitted curve at half-maximal effect; % of control where 0% means no effect; nearly all actives have a fitted effect of over 45% in size
#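 Stable PC12 Q103-GFP cells in serum-supplemented, phenol red-free DMEM; induction by tebufenozide at 100 nM final; compound dose series; cell viability quantified luminescently from ATP.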
# ALDH1A1 inh – inhibitors of human aldehyde dehydrogenase 1A1 | P00352 | actives 7.3% (n = 220,000) | Purified ALDH1A1, NADH fluorescence, propionaldehyde substrate | Potency, µM (titrated, usually from 75.3 µM), inactives show top-dose activity, negative = inhibition, hits mostly inhibitors;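 also: potency is read from the fitted curve at half-maximal effect; plate controls were no enzyme wells and a reference inhibitor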
# Target sequence (P00352 whole entry, looked up): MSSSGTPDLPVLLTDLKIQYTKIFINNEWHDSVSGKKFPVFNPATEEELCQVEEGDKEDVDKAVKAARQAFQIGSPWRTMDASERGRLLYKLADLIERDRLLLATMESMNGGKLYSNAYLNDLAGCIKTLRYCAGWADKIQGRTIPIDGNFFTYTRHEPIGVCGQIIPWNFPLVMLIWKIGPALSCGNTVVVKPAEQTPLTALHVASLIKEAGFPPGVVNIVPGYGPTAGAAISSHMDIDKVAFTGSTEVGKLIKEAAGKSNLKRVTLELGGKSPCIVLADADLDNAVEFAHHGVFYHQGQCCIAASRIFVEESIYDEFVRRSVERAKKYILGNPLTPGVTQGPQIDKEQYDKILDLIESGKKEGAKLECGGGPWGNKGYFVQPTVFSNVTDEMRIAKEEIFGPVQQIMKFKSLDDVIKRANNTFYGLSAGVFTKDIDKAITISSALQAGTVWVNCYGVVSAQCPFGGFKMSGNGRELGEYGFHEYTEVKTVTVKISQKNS
# CBFb-RUNX1 inh – CBF-beta/RUNX1 interaction disruption; Potency, µM (series often up to 59.8 µM), for the others: at the top dose activity, negative = inhibition, usual class: inhibitors; AlphaScreen CBFb-His/RUNX1-biotin binding, biochemical; Q01196+Q13951; 230,000 tested, under 10 active; active = well fitted curve in the direction sought with a large enough effect; inconclusive = small, poorly fitted or top-dose-only effect, or another doubt; inactive = no such curve, though single readings can be large; an effect the other way counts as inactive or inconclusive; also: % of control where 0% means no effect
#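 AlphaScreen proximity signal reports loss of binding between His-tagged CBF-beta and biotin-labelled RUNX1, each at 30 nM. Proteins are pre-associated for 20 minutes, compounds added for 15 minutes, then beads for 90 minutes, all at ambient temperature.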
# HPGD block – blocks human HPGD enzyme activity | P15428 | Potency, µM, for the others: at the highest dose activity change, negative = inhibition, most hits filed as inhibitors | actives 4.3% (n = 150,000) | purified HPGD, NADH fluorescence kinetic, PGE2 substrate; also: potency is read from the fitted curve at half-maximal effect; % is scaled to controls: 0 for no effect and ±100 for the full control effect
# Target sequence (P15428 whole entry, looked up): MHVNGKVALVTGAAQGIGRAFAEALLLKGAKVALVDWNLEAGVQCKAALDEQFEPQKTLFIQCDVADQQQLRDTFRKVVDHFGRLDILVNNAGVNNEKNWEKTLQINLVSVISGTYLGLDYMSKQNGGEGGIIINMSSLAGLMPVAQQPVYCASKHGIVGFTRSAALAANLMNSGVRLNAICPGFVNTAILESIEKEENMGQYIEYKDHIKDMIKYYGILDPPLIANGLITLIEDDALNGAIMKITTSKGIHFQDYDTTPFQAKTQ
#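 NADH formation kinetics: reaction with 30 uM PGE2 and 1 mM NAD+ (final), 20 nM enzyme, Tris-HCl pH 8 with Tween 20, after 15 min compound preincubation at room temperature. Fluorescence change, last versus first of five reads.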
# JMJD2E inh – inhibitors of human JMJD2E histone demethylase; B2RXH2; JMJD2E catalytic domain, FDH-coupled NADH fluorescence (FDH is formaldehyde dehydrogenase); Potency, µM (series often up to 57.1 µM), without a hit: at the top dose activity change, negative = inhibition, actives largely listed as inhibitors; actives 1.6% (n = 230,000); AID 2147;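 also: potency is read from the fitted curve at half-maximal effect; 0% = wells with enzyme and -100% = buffer wells without enzyme; nearly all actives have a fitted effect of over 50% in size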
# HTT aggregate – inhibitors of mutant huntingtin aggregate formation in PC12 cells; PC12 HttQ103-GFP aggregates, Acumen cytometry, 40 h; Potency, µM (series often up to 46.1 µM), without a hit: at the highest dose activity change, negative = inhibition, hits mostly inhibitors; actives 1.1% (n = 220,000); active = well fitted curve in the direction sought with a large enough effect; inconclusive = small, poorly fitted or top-dose-only effect, or another doubt; inactive = no such curve, though single readings can be large; an effect the other way counts as inactive or inconclusive; also: potency is read from the fitted curve at half-maximal effect; % is scaled to controls: 0 for no effect and ±100 for the full control effect; nearly all actives have a fitted effect of over 60% in size
#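 Compounds (qHTS titration) were added to PC12 cells expressing an ecdysone-driven HTT exon 1 Q103–GFP fusion after induction with 100 nM tebufenozide. Aggregate formation was measured as GFP objects in cell lysates.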
# Numbers without * were called inactive; ? = inconclusive; . = no result shown; ! = a repeat was not active; [ ] = remark or other dose. Hits are enriched below; roughly 9.8% of the tested compounds scored in any of these assays. Unless noted, calls follow the shape of the dose curve; as a rule, active = well fitted inhibition curve with a large enough effect (not every such curve was filed as active); inconclusive = small, poorly fitted or top-dose-only effect, or another doubt; inactive = no such curve, though single readings can be large or run the other way.
SMILES,HTT ATP protect,ALDH1A1 inh,CBFb-RUNX1 inh,HPGD block,JMJD2E inh,HTT aggregate
CC1CN(c2nc3ccccn3c(=O)c2/C=C(\C#N)C(N)=O)CC(C)O1 (configuration not stated),6%[10 µM],.,11%,.,?,5%[9.22 µM]
CN1c2ccccc2C(C)(C)C12C=Nc1c(ccc3ccccc13)O2 (configuration not stated),-12%,-14%,-27%,-13%,25µM*,12%
Cc1ccc(S(=O)(=O)N2CCOCC2)cc1C(=O)c1nccn1C,-8%,19µM*,-1%,.,-9%,-2%
CC(C)Nc1ncnc2ccc(Br)cc12,.,-16%,5%,-10%,-7%,6.3µM*
O=C(CCN1C(=O)c2ccccc2S1(=O)=O)Nc1ccccc1,1%[10 µM],-8%,1%,.,1%,-4%
CN(C)C(=O)N1CCC(C(=O)NCc2ccccc2Cl)CC1,-6%[0.074 µM],4%,9%,-5%,6%,-4%
Cc1ccc(/C([O-])=C(/C(=S)NCc2ccccc2)[n+]2ccccc2)cc1[N+](=O)[O-],-9%,?,-7%,.,5%,10%
COc1cc(/C=N/n2c(-c3ccccc3)n[nH]c2=S)cc(OC)c1OC,4%[10 µM],.,-2%,.,-17%,6%[9.22 µM]
Cc1cc(NC(=O)CCCn2ccc([N+](=O)[O-])n2)n(Cc2ccc(F)cc2)n1,-15%,?,-4%,.,-3%,-5%
COc1ccc(-c2cc(=O)c3ccccc3s2)cc1,-101%[10 µM],?,-2%,7.9µM*,-22%,-20%
COc1ccc(NC(=O)N2CCc3nc(-c4ccc(OC)cc4C)c4c(c3C2)CO[C@@H](c2ccccc2)C4)cc1,-9%[10 µM],4µM*,9%[13.1 µM],-6%,0%[11.4 µM],.
CC1(C)CC(=O)C(C=Nc2ccc(C(=O)c3ccccc3)cc2N=CC2=C(O)CC(C)(C)CC2=O)=C(O)C1,-14%,10µM*,-25%,.,20µM*,?
COc1ccc(CCNC(=O)c2ccc3c(=O)n(Cc4ccco4)c(=S)[nH]c3c2)cc1OC,-13%,2.5µM*,-17%,-18%,-18%,11%
CC(/C=C/C(=O)NO)=C\[C@@H](C)C(=O)c1ccc(N(C)C)cc1,-175%,28µM*!,-8%,-22%,.,.
COCCCN1C(=O)c2ccc(C(=O)Nc3ccc(OC)cc3)cc2C1=O,5%,?,2%,-5%,-5%,0%
COc1ccc(/C=N/NC(=O)c2ccncc2)cc1[N+](=O)[O-],-11%,?,-2%,.,4%,-7%
CCN(CC)c1ccc(/C=N/N2CCN(c3ccccn3)CC2)cc1,-5%[10 µM],22µM*,-2%,.,-3%,-8%[9.22 µM]
Cc1cc(C)c(S(=O)(=O)/N=C2/C=C(SCC(=O)O)C(=O)c3ccccc32)cc1C,-159%,7.1µM*,?,.,?,13µM*
Cc1ccc(-c2nc(N3CCOCC3)sc2C(=O)N2CCCCC2)cc1,-14%[10 µM],7.9µM*,-4%,0%,-3%,4%
CCN(CC)S(=O)(=O)c1ccc(N2CCOCC2)c(NC(=O)Cc2ccc(Cl)cc2)c1,7%[10 µM],25µM*,-2%,.,-8%,?
COc1ccc(C(=O)Nc2ccc(S(=O)(=O)Nc3onc(C)c3C)cc2)cc1,-27%[10 µM],-2%,4%,-31%,-2%,-6%
CC(=O)OCC1OC(C#Cc2ccc(Br)cc2)C=CC1OC(C)=O (configuration not stated),7%[10 µM],-5%[13.5 µM],-6%[13.1 µM],.,.,.
CC(C)c1ccccc1NC(=O)CNCCc1ccc(C(F)(F)F)cc1,3%[10 µM],.,-13%,.,3.2µM*,-17%[9.22 µM]
Cc1nc(C)c(-c2ccn(C(=O)NC(C)C)n2)s1,7%[10 µM],.,8%,.,6%,-4%[9.22 µM]
COc1ccccc1NC(=O)c1cc2c(s1)-c1ccccc1S(=O)(=O)C2,-7%[10 µM],.,-5%,.,?,5%[9.22 µM]
SMILES,HTT ATP protect,ALDH1A1 inh,CBFb-RUNX1 inh,HPGD block,JMJD2E inh,HTT aggregate
Cc1ccc(C)c(NNC(N)=S)c1,.,13µM*,-9%,.,?,?
COCCNS(=O)(=O)c1ccc(C)c(C)c1C,-1%,?,4%,.,2%,-7%
O=C(NC(=S)NNC(=O)c1ccccc1[N+](=O)[O-])c1ccccc1,-7%[1.9 µM],10µM*,4%,32µM*,?,-22%
CC(C)(C)C(=O)[C@H]([C@@H](c1ccccc1)N1CCOCC1)N1CCOCC1,19%[10 µM],.,.,.,.,.
CC1S/C(=N\N=C\c2cccc([N+](=O)[O-])c2)N(C(C)(C)C)C1=O (configuration not stated),-1%[10 µM],.,-8%,.,0%,-19%[9.22 µM]
CC1CCN(C(=S)c2ccc(O)cc2)CC1,-8%,?,-1%,32µM*,2%,-16%
Nc1nnc(SCC(=O)c2ccccc2)s1,-12%,?,3%,-17%,0%,2%
COc1ccccc1NC(=S)NC(NC(=O)c1ccco1)C(Cl)(Cl)Cl (configuration not stated),17%[10 µM],14µM*,0%,-21%,-2%,7%
O=C(CSCc1c(Cl)cccc1Cl)NCc1ccco1,-9%[1.9 µM],?,0%,8.9µM*,6%,-4%
Cc1c(/N=C(\[O-])Nc2ccc(Br)cc2)sn[n+]1C,-21%[10 µM],?,15%,.,?,21%[9.22 µM]
CC(=O)O/N=C1\C(=O)N(Cc2ccc(C)cc2)c2ccccc21,29%[10 µM],?,0%,.,-4%,-5%
CN(C)CCNC(=O)CN1C(=O)COc2ccc(C(C)(C)C)cc21,0%,6%,2%,2%,4%,-5%
Cc1ccc(S(=O)(=O)Cn2nnnc2CN2CCCC3(CCCCC3)C2)cc1,13%[10 µM],16µM*,5%,-13%,-13%,?
CC(=O)c1sc2nc(CSc3nnnn3-c3ccccc3)[nH]c(=O)c2c1C,.,25µM*,1%,.,-17%,-33%
Cc1ccc(NC(=O)CCCc2nc3ccccc3s2)c(O)c1,27%,-1%,4%,.,0%,?
COc1ccc(C(=O)c2ccc(N3CCOCC3)cc2)c(OC)c1,11%,1.1µM*,-3%,.,?,?
CC(=O)C1=C(C)Nc2ncnn2C1c1ccccc1Cl (configuration not stated),-5%,25µM*,0%,.,-2%,6%
CCOC(=O)C1=C(Cc2ccc(C)cc2)C(=O)c2ccccc2C1=O,-47%,?,-8%,13µM*,-20%,?
COCc1cc(C)nc(SCC[N+](C)(C)CC(=O)c2ccc(Br)cc2)c1C#N,-89%,7.9µM*,-14%,.,?,-22%
CCOC(=O)C1=C(CS(=O)(=O)c2ccc(F)c(C)c2)NC(=O)NC1c1ccc(O)c(O)c1 (configuration not stated),-5%,2%,-2%,-14%,14µM*,-6%
Cc1ccc(NS(=O)(=O)c2ccc(N3CCN(c4ccc(O)cc4)CC3)c([N+](=O)[O-])c2)c(C)c1,32%[10 µM],14µM*,?,-5%,-6%,-30%
CC(C)Sc1nc2c(c(=O)n(C)c(=O)n2C)n1Cc1ccc(Cl)cc1,-28%,8.9µM*,9%,-9%,11%,-32%
C=CCN1C(=O)NC2(O)C(=O)c3ccccc3C12O (configuration not stated),-7%[10 µM],4%,12%,-2%,-1%,5%
Cc1cccc(NC(=O)CCc2c(C)nc3ncnn3c2C)n1,-10%,13%,5%,-8%,1%,-15%
